# PubChem BioAssay AID651871 (Sanford-Burnham Center for Chemical Genomics, 2012)
# System: HL-1
# Assay: protection of cardiomyocytes from stress damage, SAR follow-up, cell-based, panel, H9c2 and HL-1, ATP luminescence, set 2 (AID 651871);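 further: cells exposed to stressor for 2 h before ATP readout; reference of the scale not given here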
# Details: H9c2/HL-1 cardiomyocytes, 2-deoxyglucose stress, with 2-deoxyglucose, run 5, at 19.8 µM (top of the series)
compound,measurement,value
COc1ccc2c(c1OC)C(=O)N1c3ccccc3C(=O)N(Cc3cccc(Cl)c3Cl)C21 (stereo unspecified),activity (protection/inhibition),51.6%
